Screens deposited in PubChem by National Center for Advancing Translational Sciences (NCATS).
Sampled rows, rich in hits. Any-hit rate of the full collection: about 17%.
TGFb inhibitor: qHTS for Inhibitors of TGF-b; HepG2 CAGA-GFP TGF-b/SMAD3 reporter, GFP fluorescence, 18 h; TGF-beta stimulated, 500 pg/mL final; actives 1.2% (n = 410,000); Potency, µM (highest dose often 46.1 µM), for the others: at the highest dose activity, negative = inhibition, most hits filed as inhibitors; also: % is scaled to controls: 0 for no effect and ±100 for the full control effect; nearly all actives have a fitted effect of over 65% in size
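First, reporter cells (HEPG2 CAGA-GFP) rested 2 h at 37 degrees C. Next, compounds were pinned in and TGF-beta added to 500 pg/mL final. After 18 h, GFP was imaged per cell and summed per well.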
HepG2 tox: qHTS for Inhibitors of TGF-b: Cytotox Counterscreen; HepG2 CAGA-GFP viability, ATP luminescence, 18 h; Potency, µM (top dose mostly 46.1 µM), for inactives: top-dose activity change, negative = cytotoxicity, most hits filed as cytotoxic; actives 0.76% (n = 410,000); AID 588856, 2011
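HepG2 CAGA-GFP cells (1000/well, DMEM with 1% FBS) received compound, then TGF-beta at 500 pg/mL final, and were incubated 18 hours at 37 degrees C. Viability was read by CellTiter-Glo luminescence. Media-only wells were set as complete cell-killing and DMSO as no toxicity.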
HT1080-NT tox: qHTS for induction of synthetic lethality in tumor cells producing 2HG: qHTS for the HT-1080-NT fibrosarcoma cell line. Potency, µM (series often up to 46.1 µM), for inactives: top-dose activity, negative = less viability, usual class: cytotoxic. actives 1.6% (n = 360,000). AID 686970, 2013. HT-1080-NT fibrosarcoma viability, CellTiter-Glo ATP luminescence, 48 h;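 also: NT is the 2HG producing partner of a matched IDH1 knockdown line; 0% = DMSO-treated cells and -100% = media-only wells without cells; nearly all actives have a fitted effect of over 55% in size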
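Compounds were tested in concentration-response format on HT-1080-NT cells for 48 hours at 37 degrees C. Cell viability came from CellTiter-Glo luminescence; curves were classified by r2, response magnitude and activity.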
TDP1 cell CPT: qHTS for Inhibitors of human tyrosyl-DNA phosphodiesterase 1 (TDP1): qHTS in cells in presence of CPT. chicken DT40 Tdp1-/-;hTDP1 cells + 20 nM CPT, ATP luminescence, 48 h. Potency, µM (top dose mostly 46.2 µM), inactives show at the highest dose activity change, negative = growth inhibition, most hits filed as inhibitors. actives 12% (n = 420,000). AID 686979, 2013; also: % is scaled to controls: 0 for no effect and ±100 for the full control effect; nearly all actives have a fitted effect of over 55% in size
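Chicken DT40 Tdp1-/- cells stably complemented with human TDP1 were seeded at 400 cells/well in medium containing 20 nM camptothecin, exposed to pin-transferred compounds, and grown at 37 °C for at least 48 hr. Viability was read as ATP luminescence.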
DT40 TDP1 no CPT: qHTS for Inhibitors of human tyrosyl-DNA phosphodiesterase 1 (TDP1): qHTS in cells in absence of CPT | actives 15% (n = 420,000) | DT40 Tdp1-/- hTDP1 cells, no CPT, ATP luminescence, 48 h | Potency, µM (top dose mostly 46.2 µM), without a hit: at the top dose activity change, negative = growth inhibition, usual class: inhibitors | AID 686978, 2013; also: % is scaled to controls: 0 for no effect and ±100 for the full control effect; nearly all actives have a fitted effect of over 55% in size
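Luminescent ATP content (CellTiter-Glo) served as the growth readout. Knockout chicken DT40 cells expressing human TDP1 were exposed to compounds without camptothecin for a minimum 48 hr at 37 °C.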
HT1080 IDH1KD tx: qHTS for induction of synthetic lethality in tumor cells producing 2HG: qHTS for the HT-1080-IDH1KD cell line. Potency, µM (highest dose often 46.1 µM), for the others: at the top dose activity, negative = toxicity, usual class: cytotoxic. HT-1080 IDH1 knockdown viability, ATP luminescence, 48 h. AID 686971, 2013. actives 2% (n = 360,000);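 also: 0% = DMSO wells and -100% = cell-free medium wells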
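Viability of IDH1-knockdown HT-1080 fibrosarcoma cells was assessed by CellTiter-Glo after 48 h at 37 °C with titrated compound; concentration-effect curves were classified by fit quality and response size.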
* hit, by the source's call; ? = inconclusive; . = no result shown; [ ] = another dose, or the depositor's remark. Calls follow the shape of the dose curve; as a rule, active = well fitted curve in the direction sought with a large enough effect; inconclusive = small, poorly fitted or top-dose-only effect, or another doubt; inactive = no such curve, though single readings can be large; an effect the other way counts as inactive or inconclusive. Potency is read from the fitted curve at half-maximal effect.

SMILES	TGFb inhibitor	HepG2 tox	HT1080-NT tox	TDP1 cell CPT	DT40 TDP1 no CPT	HT1080 IDH1KD tx
COc1cc(=O)n2c(c1C(=O)NCc1ccco1)CCN(Cc1cc3ccccc3[nH]1)CC2	.	.	.	-3%	-5%	.
COc1ccc2[nH]c(=O)c3c(c2c1)OC(C)(C)C=C3	?	4%	?	15µM*	15µM*	?
COC(=O)c1cc(NC(=O)C(C)c2ccc(CC(C)C)cc2)ccc1O (stereo unspecified)	?	-22%	-11%	21µM*	?	-30%
CN(C)c1ccc(P(=O)(COc2ccc([N+](=O)[O-])cc2)c2ccc(N(C)C)cc2)cc1	-20%	-183%	?	?	21µM*	?
O=c1oc2ccccc2c(NCc2cccc(F)c2)c1[N+](=O)[O-]	?	-2%	-3%	-30%	0%	-13%
CC(C)C(=O)Nc1ccc2nc(SCCOc3ccccc3)sc2c1	-1%	-12%	.	-25%	-28%	.
CNc1ccc(Cl)cc1S(=O)(=O)c1ccccc1[N+](=O)[O-]	?	-16%	?	-58%	15µM*	?
O=C(CSc1nc(Nc2ccccc2)nc(N2CCOCC2)n1)N1CCCC1	28%	-54%	-15%	?	21µM*	-2%[9.24 µM]
COc1ccc(-c2ccc3oc(-c4ccc(OC)cc4)c(C#CC4(O)CCCCC4)c3c2)cc1	?	1%	4%	?	?	9%
CCS(=O)(=O)N1CCCC(C(=O)c2ccc(OC)cc2C)C1 (stereo unspecified)	0%	10%	5%	4%	3%	5%
O=C(CSc1cccc[n+]1[O-])c1ccccc1Br	?	-72%	?	3.7µM*	5.2µM*	?
COc1ccc(C(=O)NC2CCCc3c2cnn3-c2ccccc2F)cc1OC (stereo unspecified)	-25%	1%	4%	5.2µM*	1.6µM*	-6%
CC[C@]12c3[nH]c4ccc(Cl)cc4c3CCN1C(=O)[C@@H](CC(=O)NCc1ccc(OC)c(OC)c1)C[C@@H]2C(=O)N1CCN(C(=O)C2CC2)CC1	-23%	-6%	-3%	?	16µM*	-6%
COc1ccc(NC(=O)N(C)C[C@H]2Oc3ccc(NC(=O)Nc4ccc5c(c4)OCO5)cc3C(=O)N([C@H](C)CO)C[C@@H]2C)cc1	-13%	-9%	6%	2%	0%	9%
COc1cc2c(cc1NC(=O)COc1cc(C)cc(C)c1)oc1ccccc12	0%	-101%	.	-14%	-15%	.
CCN(CC)c1ccc2nc3c(=O)n(C)c(=O)n(C)c3nc2c1	.	0%	.	?	?	.
CC[C@H](C)/C=C(C)/C=C/C(=O)Cc1cc(O)c(C)c(O)c1C=O	-2%	-19%	-7%	?	?	-12%
Cc1cc(C)cc(NC(=O)CNS(=O)(=O)c2ccc3nc(C)sc3c2)c1	.	-20%	.	-6%	-13%	.
CC1(C(=O)NS(=O)(=O)c2ccccc2)CCN1C(=O)c1ccc(C2CCCCC2)cc1 (stereo unspecified)	16%	-12%	-1%	-9%	-2%	1%
O=C(NCCN1CCN(Cc2ccc([N+](=O)[O-])cc2)CC1)C(=O)Nc1ccccc1	0%	9%	4%	-17%	-8%	6%[9.24 µM]
C[C@H]1CN([C@@H](C)CO)C(=O)CCCn2cc(nn2)CO[C@@H]1CN(C)S(C)(=O)=O	?	-29%	-3%	23%	-14%	-2%
O=S1(=O)N[C@@H](CC2CCCCC2)COc2cc(Br)ccc21	-25%	-19%	?	15µM*	?	-29%
Cc1cc(F)ccc1N1CCC(N2CCN(C(C)C)C(CCO)C2)CC1 (stereo unspecified)	-22%	-42%	-3%	?	23µM*	-10%
CCC(CC)C(=O)Nc1ccc2nc(SCC(=O)N3CCc4ccccc43)sc2c1	5%	-9%	.	4.6µM*	5.2µM*	.
COc1ccc2c(c1)c(CC(=O)Nc1cccc(F)c1C)c(C)n2C(=O)c1ccc(Cl)cc1	15%	-2%	.	5%	2%	.
SMILES	TGFb inhibitor	HepG2 tox	HT1080-NT tox	TDP1 cell CPT	DT40 TDP1 no CPT	HT1080 IDH1KD tx
CC(C)(C)C1CCC(C(=O)Nc2ccc(N3CCOCC3)cc2N2CCOCC2)CC1 (stereo unspecified)	-3%	5%	0%	?	?	5%
Cc1ccc(S(=O)(=O)Nc2ccc3cc([N+](=O)[O-])ccc3c2[N+](=O)[O-])cc1	?	-16%	2.6µM*	?	23µM*	?
CCOC(=O)c1cc(C#N)c(N2CCOCC2)nc1-c1ccccc1	-1%	-31%	-2%	-6%	?	-6%
CCCS(=O)(=O)NC(=O)C1(C)CCCN(C(=O)c2cc(C)n(C(C)(C)C)n2)C1 (stereo unspecified)	34%	14%	27%	-9%	-8%	13%
CCOC(=O)C1CCN(C(=O)c2ccc3c(c2)sc2nc(-c4ccc(OCC)cc4)cn23)CC1	-30%	-15%	.	7.3µM*	6.5µM*	.
Cc1ccc(C(=O)N(Cc2ccc(N(C)C)cc2)Cc2ccco2)cc1	.	-23%	.	?	21µM*	.
COc1cc(C2C(C#N)=C(N)OC3=C2C(=O)CCC3)c([N+](=O)[O-])cc1OC (stereo unspecified)	-5%	-15%	9%	5%	0%	6%
Cc1nc2ccccc2n1-c1ccccc1	-2%	-2%	1%	?	?	0%
CNc1nc(Oc2cccc(F)c2)c2sccc2n1	17%	-1%	15%	-24%	-26%	1%
COc1cccc(CNC(=O)c2ccc(-n3c(C)cc4c3CCCC4)cc2)c1	22%	-11%	.	-83%	16µM*	.
CN(C)CCCNC(=O)c1cc2sc3ccccc3c2s1	0%	20µM*	18µM*	?	?	18µM*
Cc1ccc(NC(=O)C(c2ccccc2)c2ccccc2)c(O)c1	16µM*	-25%	-24%	1%	7%	-25%
O=C(C(=O)N(C1CCCCC1)C1CCCCC1)c1ccccc1	.	.	-22%	10µM*	7.3µM*	?
Cc1cc(C=O)c(O)cc1O	17%	15%	0%	-13%	-15%	0%
Cc1ccc(NC2(c3ccccc3)C(=O)c3ccccc3C2=O)cc1F	19%	1%	.	-2%	-21%	.
Cc1cc2c(c(-c3cnccn3)c1)OC(CNC(=O)c1c(F)cccc1Cl)C2 (stereo unspecified)	.	.	.	10%[9.04 µM]	?	.
CCC1=[N+](CC(=O)c2ccc(C)cc2)CCn2cccc21	-4%	7%	-15%	4.1µM*	5.2µM*	-9%
CC(OC(=O)c1ccncc1)C(=O)Nc1cccc(Cl)c1 (stereo unspecified)	-6%	8%	-2%	-5%	0%	-7%
CCCN1CCN(CCNC(=O)Nc2ccc(OC)cc2OC)CC1	?	8%	.	-16%	-25%	.
